This excerpt belongs to a sample that is enriched for hits.
FBPA Giardia inh: blocks Giardia fructose-bisphosphate aldolase activity; purified Giardia FBPA; Potency, µM (titrated, usually from 59.6 µM), without a hit: at the top dose activity, negative = inhibition, most hits filed as inhibitors; 290,000 compounds, 0.71% hits; AID 2451; note: potency is the fitted concentration of half-maximal effect; % is set by controls: 0 for no effect and ±100 for the full control effect; nearly all actives have a fitted effect of over 55% in size
Target sequence (A8B2U2 whole entry, looked up): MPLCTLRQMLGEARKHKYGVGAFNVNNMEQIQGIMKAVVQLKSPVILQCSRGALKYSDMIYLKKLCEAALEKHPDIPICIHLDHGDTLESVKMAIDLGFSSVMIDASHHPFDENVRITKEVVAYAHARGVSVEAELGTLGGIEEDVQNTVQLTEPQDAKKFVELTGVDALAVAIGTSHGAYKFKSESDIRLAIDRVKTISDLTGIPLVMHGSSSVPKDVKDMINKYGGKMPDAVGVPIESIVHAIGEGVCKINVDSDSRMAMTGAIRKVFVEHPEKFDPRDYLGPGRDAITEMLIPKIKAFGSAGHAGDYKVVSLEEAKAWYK
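Giardia FBPA (40 nM reagent) was preincubated 10 min at RT with compound (up to 57.5 uM final), then substrate plus GAPDH/TPI/NAD/arsenate coupling system with diaphorase/resazurin was added; resorufin fluorescence (525/598 nm) was read after 20 min.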
TbPYK inhibitor: T. brucei pyruvate kinase inhibition; TbPYK enzyme, Kinase-Glo Plus ATP luminescence, 45 min; Potency, µM (series often up to 76.8 µM), without a hit: at the highest dose activity, negative = inhibition, hits mostly inhibitors; 410,000 compounds, 0.12% hits; Q57TT1; note: potency is the fitted concentration of half-maximal effect; % is set by controls: 0 for no effect and ±100 for the full control effect; nearly all actives have a fitted effect of over 50% in size
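Screened from lowest to highest concentration, compounds were pinned into TbPYK/substrate mixtures, and ADP (130 uM final) was added. Plates sat at room temperature for 45 min prior to Kinase-Glo Plus detection by luminescence.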
RE007 growth inh: less growth of the S. pombe RE007 Vpr strain. 360,000 compounds, 0.21% hits. AID 651644. S. pombe RE007 Vpr strain, BacTiter-Glo ATP luminescence, 24 h. Potency, µM (titrated, usually from 92.2 µM), for inactives: at the top dose activity change, negative = less growth, usual class: inhibitors; active = well fitted falling curve with a large enough effect; inconclusive = small, poorly fitted or top-dose-only effect; inactive = no such curve, though single readings can be large or run the other way; note: potency is the fitted concentration of half-maximal effect; % is set by controls: 0 for no effect and ±100 for the full control effect; nearly all actives have a fitted effect of over 50% in size
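Fission yeast strain RE007, carrying one chromosomally integrated HIV-1 vpr copy, was seeded at OD 0.01 in PMG+AL medium with 23 nL pinned compound. After 24 h at 30 °C and 99% humidity, viability was read by BacTiter-Glo luminescence.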
CHX counter: counter-screen hit for Shiga toxin inhibitors, cycloheximide; cell reporter, cycloheximide protein synthesis inhibition counterscreen; max response, %; 300,000 compounds, 12% hits; in the data active = max response mostly above about 13%, no sharp cut-off; inactive = mostly below about 14%; note: read at 38.3 µM for the half of the compounds with a filed dose; 0% is about no effect
Shiga toxin inh: inhibitors of Shiga toxin in Vero cells; Vero cells, Shiga toxin protein synthesis inhibition reporter; inhibition, % at 38.7 µM; 290,000 compounds, 9.2% hits; AID 2315; in the data active = inhibition mostly above about 28%, no sharp cut-off; inactive = mostly below about 43%; note: 0% is about no effect
LmPK inh: blocks Leishmania mexicana pyruvate kinase activity. purified LmPK, Kinase-Glo ATP luminescence, 1 h. 290,000 compounds, 0.37% hits. Potency, µM (highest dose often 57.5 µM), without a hit: at the highest dose activity change, negative = inhibition, most hits filed as inhibitors. Q27686; note: potency is the fitted concentration of half-maximal effect; % is set by controls: 0 for no effect and ±100 for the full control effect
Target sequence (Q27686 whole entry, looked up): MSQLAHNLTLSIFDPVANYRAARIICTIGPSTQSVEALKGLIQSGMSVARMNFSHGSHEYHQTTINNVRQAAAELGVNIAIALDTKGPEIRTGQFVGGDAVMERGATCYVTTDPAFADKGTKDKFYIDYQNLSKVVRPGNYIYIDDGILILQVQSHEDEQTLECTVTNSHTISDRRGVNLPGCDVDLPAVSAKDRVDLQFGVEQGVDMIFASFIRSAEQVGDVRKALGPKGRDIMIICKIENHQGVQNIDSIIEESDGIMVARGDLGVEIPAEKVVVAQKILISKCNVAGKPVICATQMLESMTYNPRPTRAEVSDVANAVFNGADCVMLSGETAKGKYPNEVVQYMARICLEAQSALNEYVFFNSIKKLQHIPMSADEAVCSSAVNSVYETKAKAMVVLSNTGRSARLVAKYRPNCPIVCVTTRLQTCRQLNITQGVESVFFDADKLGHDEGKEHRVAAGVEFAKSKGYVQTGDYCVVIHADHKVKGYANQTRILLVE
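Kinase-Glo luminescence read after 1 h RT reaction of 0.1 nM LmPK with 0.5 mM PEP and 0.1 mM ADP. Activity scaled between uninhibited and enzyme-free controls.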
* hit, by the source's call; ? = inconclusive; . = not tested or not shown; + = active, no number; [ ] = another dose, or the depositor's remark. Unless noted, calls come from the whole dose curve; as a rule, active = well fitted curve in the direction sought with a large enough effect; inconclusive = small, poorly fitted or top-dose-only effect, or another doubt; inactive = no such curve, though single readings can be large; an effect the other way counts as inactive or inconclusive.

SMILES | FBPA Giardia inh | TbPYK inhibitor | RE007 growth inh | CHX counter | Shiga toxin inh | LmPK inh
CCn1cc(C(=O)NCc2ccc(C)cc2)c(=O)c2cc(S(=O)(=O)N3CCCCCC3)ccc21 | . | 0.1% | . | . | . | .
NS(=O)(=O)c1cccc(NC(=O)c2cc(=O)c3ccccc3o2)c1 | -6.3% | -7.8% | -5.4% | -0.5 | 10.5 | 2.8%
O=C(Nc1nccs1)c1cc2c(s1)CCCCC2 | -11.8% | -22.0% | 31.6µM* | 3.9 | 15.2 | 14.1µM*
CNS(=O)(=O)c1cn(CC(=O)N2CCN(c3cc(C)ccc3C)CC2)cc1S(=O)(=O)NC | . | 0.0%[15.4 µM] | . | . | . | .
O=C(O)C1C2C=CC(O2)C1C(=O)NCc1ccc2c(c1)OCO2 (centres undefined) | 11.1% | 0.6% | -26.8% | -3.1 | -3.8 | -0.5%
COc1cc(C)c(CC/C(C)=C/C=C/C(C)=O)c(C)c1C | -8.3% | . | . | . | . | .
CCCCOC(=O)CSc1nc2c(cc1C#N)C(=O)CC(C)(C)C2 | 2.5% | 0.4% | -26.9% | 46.6* | + | 1.2%
CSCCC(NC(=O)c1ccc(Cl)c([N+](=O)[O-])c1)C(=O)N1CCN(C/C=C/c2ccccc2)CC1 (centres undefined) | . | 2.6% | 5.8% | . | . | .
COc1cccc(N2CCN(c3ncnc4onc(-c5ccc(F)cc5)c34)CC2)c1 | . | -4.8% | . | . | . | .
O=C(NCc1ccco1)c1c[nH]c2ccc(S(=O)(=O)Nc3ccc(F)cc3F)cc2c1=O | . | -2.1% | . | . | . | .
CCOc1ccc(N(CC)S(=O)(=O)N2CCCC(C(=O)Nc3ccc(NC(C)=O)cc3)C2)cc1 (centres undefined) | . | -2.4% | . | . | . | .
O=C(Cn1cc(C(=O)C(F)(F)F)c2ccccc21)NCc1ccco1 | 0.5% | 2.0% | 0.7% | 46.7* | 53.3 | 12.1%
CCn1cc(CN2CCCC(C(=O)Nc3ccc(-c4nc5ccccc5[nH]4)cc3)C2)c(C)n1 (centres undefined) | . | 0.5% | 3.3% | 25.6* | 33.9 | -15.0%
Nc1nc2ccccc2n1CCOc1ccc(Br)cc1 | -4.7% | 0.2% | -5.4% | -2.9 | -1.2 | -0.2%
O=c1ccc2ccc(OCc3nnc(-c4ccccc4Br)o3)cc2o1 | 7.0% | 4.6% | 21.7% | 17.7 | 42.7* | 0.6%
C=Cc1ccc(Cn2c(C)c(CNCCc3ccc(OCC)cc3)c(C(=O)O)c2C)cc1 | . | 0.0% | . | . | . | .
CC1CCCN(S(=O)(=O)c2ccc(NC(=O)C3CC(=O)N(c4ccccc4)C3)cc2)C1 (centres undefined) | 4.1% | 1.4% | 8.7% | 10.1 | 12.1 | -2.7%
CCN(Cc1ccccc1)Cc1c(O)ccc2c(=O)c(-c3ccccc3OC)c(C(F)(F)F)oc12 | . | -1.7% | . | . | . | .
NS(=O)(=O)c1ccc(N/C=C\C(=O)c2cccc3ccccc23)cc1 | -2.6% | -1.4% | 24.4% | 21.4* | 10.4 | 1.0%
COc1cc(/C=C/[N+](=O)[O-])ccc1OC(=O)c1cccnc1 | -19.6% | ? | 8.91µM* | -1.4 | -5.3 | -3.7%
O=C(NNC(=O)c1ccccc1[N+](=O)[O-])Nc1ccc(Cl)cc1 | -0.7% | -0.1% | 2.4% | 13.8 | 34.6 | 0.3%
O=C(Nc1ccccc1O)c1c(O)c2c([nH]c1=O)CCCC2 | -10.2% | 4.2% | 7.9% | 40.5* | 115.6* | 5.3%
Cn1cc(Br)c(NS(=O)(=O)c2ccc(Cl)s2)n1 | 3.8% | -4.4% | -7.8% | 7.3 | -4.4 | -8.3%
O=C(Nc1cccc(O)c1)c1ccccc1 | 3.5% | -5.3% | -18.3% | 20.1* | 37.7* | -13.7%
Cc1ccc(CSc2nc3ccccc3c(=O)n2Cc2ccco2)cc1 | 1.4% | -17.0% | -11.6% | 13.1 | 62.9* | 1.7%
SMILES | FBPA Giardia inh | TbPYK inhibitor | RE007 growth inh | CHX counter | Shiga toxin inh | LmPK inh
Cn1cc(Br)c(C(=O)NNC(=O)c2ccc(Br)cc2)n1 | 0.0% | -5.4% | 10.3% | 35.3* | + | -0.8%
CCOC(=O)Cn1cnc2c(cnn2-c2ccc(OC)cc2)c1=O | 4.6% | -15.1% | 2.1% | 28.6* | 59.7* | -4.9%
O=C(Cn1ncc2c([nH]c3ccccc32)c1=O)N1CCN(c2ccccn2)CC1 | 23.6% | 2.9% | -7.8% | -0.4 | -4.5 | -0.6%
CN(C)CCn1c2ccccc2c2nc3ccc([N+](=O)[O-])cc3cc21 | -16.0% | -0.9% | -14.7% | 15.7* | 38.9* | 0.8%
CCOC(=O)c1ccc(NC(=O)C2=C(C)C(=O)OC23CCCCCC3)cc1 | . | -7.4%[15.4 µM] | . | . | . | .
Cc1cc(C)cc(NC(=O)Cn2ncn3c(cc4ccccc43)c2=O)c1 | 4.1% | 1.1% | -1.5% | -3.2 | -13.6 | 5.9%
Cc1ccc(OCCCCn2ccnc2)c([N+](=O)[O-])c1 | ? | -18.7% | -12.7% | 21.0* | 35.6 | -1.7%
CC(=O)Nc1ccc(SCCCC(=O)c2ccccc2)cc1 | 5.6% | -5.0% | 40.2% | 29.3* | 72.1* | -3.2%
Cc1ccc2nc(NCc3ccccc3)c(C=O)c(=O)n2c1 | 9.7% | 1.9% | 7.6% | -0.5 | -10.5 | 0.8%
Cc1cccc(Nc2nc(-c3ccccn3)cs2)n1 | -5.1% | 2.0% | ? | 36.7* | 63.1* | -13.2%
CCOC(=O)c1c(Cc2ccccc2)c[nH]c1C | 0.0% | -1.0% | 0.8% | 30.9* | 61.5* | 5.5%
CC(C)CNC(=O)Nc1cc(C(=O)NCc2ccc(C(C)C)cc2)ccc1N1CCCC1 | . | 3.9% | . | . | . | .
Cc1ccc(C(=O)N/N=C/c2ccoc2)cc1C | -3.7% | -8.0% | 13.7% | 40.9* | 63.3* | 1.4%
FC(F)(F)c1cccnc1Oc1ccc(C2=NCCS2)cc1 | -5.4% | 1.1% | -5.6% | 29.9* | 58.6* | -2.9%
CC1CC1C(=O)Nc1nc(-c2ccccc2)cs1 (centres undefined) | -4.5% | 3.9% | ? | 38.7* | 84.5* | 1.6%
CN(c1ncccc1CNc1nc(Nc2ccc3c(c2)CC(=O)N3)ncc1C(F)(F)F)S(C)(=O)=O | . | 1.4% | . | . | . | .
CC1(C)CC(=O)c2c(O)cc(OCc3ccc(Br)cc3)cc2O1 | 0.3% | 6.4% | -1.4% | 48.6* | 69.6* | -3.1%
CN(C)C(=O)c1cc(C(=O)c2ccc(Cl)cc2Cl)c[nH]1 | -8.7% | -14.6% | 19.4% | 51.0* | 98.8* | 5.8%
CC(=O)Nc1nc(C)c(-c2csc(Nc3ccccn3)n2)s1 | -8.6% | -2.8% | -4.0% | 37.3* | 89.9* | 0.8%
N#Cc1nc(-c2ccc(Cl)cc2)oc1NCC1CCCO1 (centres undefined) | -4.6% | 2.0% | 8.6% | 20.7* | 107.7* | -0.4%
Cc1csc(SCC(=O)Nc2cccc3nsnc23)n1 | 0.7% | -1.1% | -16.4% | 20.0* | 24.4 | -2.1%
Cc1cc(O)c(CN2CCN(c3ccc(F)cc3)CC2)c2oc(=O)cc(C)c12 | . | 2.7% | . | . | . | .
O=C(Nc1ccc(C(=O)O)cc1)Nc1cccc2ccccc12 | 0.6% | -13.8% | 8.3% | 4.0 | 9.1 | -0.6%
CCc1cc2c(=O)[nH]c(N3CCOCC3)nc2s1 | 8.7% | 1.1% | 3.1% | 22.3* | 33.9* | -4.9%
O=C(N/N=C\c1cccc(Cl)c1)c1ccc(Cn2cc(Br)c([N+](=O)[O-])n2)o1 | -5.6% | 3.2% | -12.8% | 8.5 | 24.2* | -3.6%

Screening results: PubChem BioAssay, National Center for Advancing Translational Sciences (NCATS)
